This passage reports cytotoxicity results from PubChem BioAssay AID430 (Sanford-Burnham Center for Chemical Genomics, 2006).

SMILES strings stand for the structures. Screen size: about 63,000 compounds; about 1,100 (1.7%) were called active. Rule as the data show it: active = cytotoxicity above about 50%; inactive = the rest. What follows is part of a selection rich in actives, with near analogues and random picks from the rest. Results with a measured potency or affinity are listed apart.

This test is described as follows: HPDE-C7 pancreatic duct cell viability loss – fluorescence, HTS (AID 430).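 Also: cells exposed to compound for 48 hours before viability readout; 0% = vehicle and 100% = reference cytotoxic drug.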 The following applies: HPDE-C7 pancreatic duct cells viability, at 10 µM, stronger effect = higher value.
For the compound `CCOC(=O)CSc1nc2ccccc2c(=O)n1CCCCCC(=O)NCc1ccco1`, the cytotoxicity is -23.3% (inactive).
For the compound `Cc1cccc(NC(=O)NCCN2C(=O)C3C4C=CC(C4)C3C2=O)c1` (centres undefined), the cytotoxicity is 0.7% (inactive).
The value for `Cc1nnc(SC(=O)N2c3ccccc3Sc3ccccc32)s1` was -38% (inactive); that for `COc1ccc(C2=Nn3c(nnc3-c3ccccc3)SC2)cc1OC` was 3.6% (inactive); that for `COCCCn1c(-c2ccsc2)nc2c1c(=O)[nH]c(=O)n2Cc1ccccc1` was -11% (inactive).
The value for `Cc1ccc2c(CC(=O)NCc3ccco3)coc2c1C` was 64.7% (active).
For the compound `COc1cccc(C2=NOC(C(=O)NCc3ccccn3)C2)c1` (centres undefined), the cytotoxicity was -11.7% (inactive).
Consider `CCn1c2ccccc2c2cc(N)ccc21`, for which the cytotoxicity is 15.8% (inactive).
Then `Cc1cccn2c(=O)c3cc(C(=O)N4c5ccccc5CC4C)n(C)c3nc12` (centres undefined), with 87.3% (active); and `O=C(O)c1ccc(COc2ccc(CO)cc2Cl)cc1`, with -12.9% (inactive); and `CCN(CC)c1ccc2c(C)c(CN3CCOCC3)c(=O)oc2c1`, with 24.1% (inactive).
The value for `COc1ccccc1-c1cc(C(F)(F)F)nc(N2CCOCC2)n1` was -5.9% (inactive); that for `Oc1c(-c2cc(-c3ccco3)[nH]n2)ccc2ccccc12` was 1.8% (inactive); that for `COc1ccc(S(=O)(=O)n2nc(OC(=O)c3ccccc3)cc2N)cc1` was 1.9% (inactive).
Consider `c1ccc2c(c1)[nH]c1c(N3CCSCC3)ncnc12`, for which the cytotoxicity was 44% (inactive).
Then `Cc1nc(NCc2ccco2)c2c3c(sc2n1)CCC3`, with 56.1% (active); and `COc1ccc(C2C3=C(N=C4SCC(=O)N42)c2ccccc2CC3)cc1OC` (centres undefined), with 19.3% (inactive).
Then `O=C(c1cc(-c2ccc3c(c2)OCO3)on1)N1CCN(c2ccccc2)CC1`, with 20.6% (inactive); and `CN(Cc1ccccc1)C(=O)CSc1nnc(-c2ccco2)n1-c1ccccc1`, with -10.3% (inactive).
Then `C=C(C)COc1ccc2c3c(c(=O)oc2c1OCC(=C)C)CCC3`, with 11.5% (inactive); and `CC(=O)NC1(c2cccc(F)c2)CCN(C(=O)Nc2ccc(C#N)cc2)CC1`, with -15% (inactive); and `Cc1ccc2occ(CN3CCN(c4ccccc4)CC3)c(=O)c2c1`, with -17% (inactive).
`Cc1ccc2c(c1)c1c(n2CC(O)Cn2c(C)nc3ccccc32)C(=O)CCC1` (centres undefined): the cytotoxicity was -12.3% (inactive).
The value for `Cc1ccccc1-n1c(SC/C(O)=C(\C#N)c2nc3ccccc3[nH]2)nnc1-c1ccncc1` was -17.8% (inactive); that for `O=C(Nc1cc(C(=O)N2CCOCC2)cc(C(=O)N2CCOCC2)c1)c1cc(F)c(F)cc1Cl` was -14.6% (inactive); that for `CCOc1c(OC)cccc1C1CC(=O)Nc2cc(OC)c(OC)cc21` (centres undefined) was 7.3% (inactive).
Then `CCCC(=O)N1CCN(c2ccc(C(=O)c3ccc(OC)c(Br)c3)cc2F)CC1`, with 58.1% (active); and `CCOc1cc2[nH]c(=O)n(CCCCC(=O)NC3CCCCCC3)c(=O)c2cc1OCC`, with 2.3% (inactive); and `CCc1c(C)nc(Nc2nc(C)c3cc(OC)ccc3n2)[nH]c1=O`, with 56.1% (active).
Then `CCOC(=O)N1CCN(c2ncnc3c2[nH]c2ccc(OC)cc23)CC1`, with -5% (inactive); and `Cc1ccc2[nH]c3c(N4CCN(Cc5ccc6c(c5)OCO6)CC4)ncnc3c2c1`, with 30.3% (inactive).
For `CCOC(=O)C(C)Oc1cccc2c(=O)n(CC(=O)N3CCN(C(=O)OCC)CC3)ccc12` (centres undefined), the cytotoxicity is -8.4% (inactive).
Then `COc1ccc(-n2cnnc2SCC(=O)c2cc(C)n(Cc3cccs3)c2C)cc1`, with 0.5% (inactive); and `c1coc(-c2nc3nc4ccccc4n3nc2-c2ccco2)c1`, with 77.5% (active); and `CSC1=C(C#N)C(c2ccc(C)s2)CC(=O)N1` (centres undefined), with -8.2% (inactive).
Then `CC(=O)Oc1ccc2cc(-c3nc4ccccc4n3C)c(=O)oc2c1`, with 4.2% (inactive); and `CCCSc1nc(C)c(CC(=O)OCC)c(=O)[nH]1`, with 4% (inactive); and `COc1cc(-c2csc(N3CCOCC3)n2)cc(OC)c1OC`, with 4.3% (inactive).
For the compound `Oc1cccc2ccc(Nc3ccccn3)nc12`, the cytotoxicity was 119% (active).
Turning to `COc1ccc(Nc2oc(-c3ccccc3Cl)nc2C#N)cc1`, the cytotoxicity was 57.9% (active).
For `CCCCOC(=O)C1Cc2ccccc2C(=O)O1` (centres undefined), the cytotoxicity is -4.8% (inactive).
Then `Cn1c(=O)c2c(nc(Oc3ccccn3)n2C)n(C)c1=O`, with -12.5% (inactive); and `CCOc1ccc2nc(-c3ccccc3)[nH]c2c1`, with 56.7% (active); and `CCCCc1ccc(-c2ccc(C)cc2O)nc1`, with -28.6% (inactive).
Then `CCOC(=O)Cn1nc(C)c(-c2ccccc2)c1N`, with -9.4% (inactive).
On to `COc1ccc(C(=O)OCC(=O)NCc2ccco2)cc1OC`, for which the cytotoxicity was -14.8% (inactive).
The value for `O=C(CC(SCCO)c1ccc(F)cc1)c1ccco1` (centres undefined) was 3.7% (inactive).
The value for `Cc1ccc(-c2noc(CSc3nc(N)cc(N)n3)n2)cc1` was -1.6% (inactive).
Then `CC1CCc2nc(NC(=O)c3ccco3)sc2C1` (centres undefined), with -13.6% (inactive); and `CCC1CCCCN1S(=O)(=O)c1ccc(C(=O)Nc2nnc(-c3cccs3)o2)cc1` (centres undefined), with 37.7% (inactive); and `O=C(c1ccc(CS(=O)(=O)Cc2ccc(Cl)cc2)o1)N1CCCC1`, with 7.7% (inactive).
As for `Cc1cc(N2CCN(c3ccccc3)CC2)n2c(n1)nc1ccccc12`, the cytotoxicity is -8.6% (inactive).
As to `O=C(OCC#CCSc1nc2ccccc2s1)c1ccco1`, the cytotoxicity is -5.2% (inactive).
Then `COc1ccc(CNc2oc(-c3ccccc3)nc2C#N)cc1`, with 5.7% (inactive); and `CCCS(=O)(=O)N1CCC(C(=O)NCCN2CCCC2)CC1`, with 2.1% (inactive); and `CCc1nnc(NC(=O)CSc2nc3c(cc2C#N)CCCC3)s1`, with -1.1% (inactive).
The value for `Cc1ccc(Cl)cc1NC(=O)Cn1cccc1` was -2.6% (inactive); that for `O=C(O)CCC(=O)c1ccc2c(c1)OCCO2` was 0% (inactive); that for `COC(=O)CC1=NC(=O)CS1` was 0.6% (inactive).
The value for `O=S(=O)(c1cccc2cccnc12)N1CCc2ccccc21` was -5.3% (inactive).
On to `CN(C)/C=C1\C(=O)c2ccc(N(C)C)nc2CC1c1ccccc1` (centres undefined), for which the cytotoxicity is 60.7% (active).
On to `COc1ccccc1-n1cnc2cc(NCc3ccco3)ccc21`, for which the cytotoxicity is 63.6% (active).
Consider `CCOC(=O)c1ccc(Oc2cc(C)nc(SC)n2)cc1`, for which the cytotoxicity is 50.9% (active).
The value for `CCOCCOC(=O)c1[nH]c2c(c1C)C(=O)CC(c1ccc(N(C)C)cc1)C2` (centres undefined) was -3.3% (inactive).
